DRD3 antagonist – antagonists of human D3 dopamine receptor; P35462; D3R cells, DiscoveRx beta-arrestin luminescence, antagonist mode; stronger effect = lower value; max response, negative = inhibition, %; 360,000 tested, 2.5% active; in the data active means max response below about -50%; inconclusive means no clear call, values can overlap the other calls; further: on the % scale 0 is the no-effect control and ±100 the full control effect
Target sequence (P35462 whole entry, looked up): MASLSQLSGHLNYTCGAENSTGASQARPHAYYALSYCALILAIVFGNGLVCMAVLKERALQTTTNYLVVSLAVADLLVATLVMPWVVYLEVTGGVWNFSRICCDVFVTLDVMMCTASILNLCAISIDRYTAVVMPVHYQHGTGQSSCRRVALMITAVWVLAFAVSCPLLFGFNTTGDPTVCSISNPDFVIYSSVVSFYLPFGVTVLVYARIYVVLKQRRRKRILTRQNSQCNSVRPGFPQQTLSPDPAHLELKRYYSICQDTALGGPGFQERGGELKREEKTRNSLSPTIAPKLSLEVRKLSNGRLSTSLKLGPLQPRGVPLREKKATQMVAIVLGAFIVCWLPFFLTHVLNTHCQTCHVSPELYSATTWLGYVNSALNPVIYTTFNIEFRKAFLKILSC
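Cells plated overnight at 1500 cells/well, then exposed to library compounds with dopamine controls for 90 minutes at 37 degrees C. DiscoveRx reagent added for 30–60 minutes at room temperature; luminescence read, quantitative HTS format.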
ClpP mod – qHTS Assay for Activators of ClpP. ATP-dependent Clp protease proteolytic subunit (Bacillus subtilis (strain 168)), P80244. purified B. subtilis ClpP, FRET peptide cleavage, 20 min. Potency, µM (highest dose often 57.5 µM), without a hit: at the highest dose activity change, negative = active. 340,000 tested, 1.9% active; active means well fitted falling curve with a large enough effect; inconclusive means small, poorly fitted or top-dose-only effect; inactive means no such curve, though single readings can be large or run the other way; further: potency means the concentration at half of the fitted maximal effect; the source files actives as falling curves though it sought activators and does not explain the sign; nearly all actives have a fitted effect of over 65% in size
Target sequence (P80244 whole entry, looked up): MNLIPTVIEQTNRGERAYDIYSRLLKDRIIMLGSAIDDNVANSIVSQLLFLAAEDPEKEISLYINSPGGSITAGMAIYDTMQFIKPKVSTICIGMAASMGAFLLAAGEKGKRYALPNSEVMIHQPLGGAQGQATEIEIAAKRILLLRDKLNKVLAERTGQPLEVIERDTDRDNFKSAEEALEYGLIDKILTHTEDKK
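FRET quenching reversal measured ClpP activation: 10 microg/mL B. subtilis ClpP at pH 8 with the FRET-FV decapeptide, read at 430 nm after 320 nm excitation. The 20-min minus 0-min signal was scaled between DMSO/no-enzyme wells and ADEP (5.8 microM final).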
GLP1R ag – agonists of human GLP-1 receptor; P43220; HEK293 GLP-1R CRE-luciferase, luminescence, 4-6 h; cells express a hypersensitive GLP-1R form; Potency, µM (highest dose often 45.6 µM), without a hit: top-dose activation, usual class: activators; 380,000 tested, 0.007% active; AID 624172; further: potency means the concentration at half of the fitted maximal effect; % of control where 0% means no effect
GLP-1R inv ag – acts as inverse agonist at human GLP-1 receptor; Potency, µM (highest dose often 38.3 µM), for inactives: top-dose activity change, negative = inhibition, hits mostly inhibitors; P43220; HEK293 GLP-1R CRE-luciferase, luminescence, 24 h; GLP-1R form is constitutively active; 410,000 tested, 1.6% active; AID 624417; further: potency means the concentration at half of the fitted maximal effect; on the % scale 0 is the no-effect control and ±100 the full control effect; nearly all actives have a fitted effect of over 55% in size
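Luminescence readout: a drop in cAMP-driven luciferase signal flags inverse agonism at a constitutively active GLP-1R stably expressed in HEK293. Compound exposure lasted 24 hr at 37 deg C, 5% CO2.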
HEK293 tox – cytotoxicity in counter-screen for GLP-1R inverse agonists. HEK293 cAMP-luciferase reporter cells, luminescence, 24 h. Potency, µM (highest dose often 38.3 µM), for the others: at the top dose activity change, negative = inhibition, most hits filed as inhibitors. 410,000 tested, 0.13% active. AID 624418;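 further: loss of luciferase light is scored as toxicity; potency means the concentration at half of the fitted maximal effect; on the % scale 0 is the no-effect control and ±100 the full control effect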
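Seeding density was 200 cells/uL; after overnight-length (12 h) culture, 23 nL compounds went on for 24 h at 37 °C. Readout used a luciferase detection reagent, luminescence taken after 12 min at room temperature.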
D3 ag – D3 dopamine receptor (human) agonism; max activation, %; D3R DiscoveRx beta-arrestin cells, luminescence, 90 min; 410,000 tested, 0.58% active; P35462; in the data active means max activation above about 30%; further: 0% is about no effect
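Agonist mode: compounds and dopamine controls were applied to plated cells for 90 min at 37 degrees C after an overnight attachment at 1500 cells/well. Luminescent read-out followed 30 - 60 minutes at room temperature with DiscoveRx detection reagent.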
* = called active by the depositor; ? = inconclusive; nt = not tested or not shown; ! = not active in a repeat; [ ] = dose if it differs, or a comment. Most compounds without a hit are left out; they make up all but 5.7% or so of the library. Unless noted, the call rests on the fitted dose curve; in most records, active means well fitted curve in the direction sought with a large enough effect; inconclusive means small, poorly fitted or top-dose-only effect, or another doubt; inactive means no such curve, though single readings can be large; an effect the other way counts as inactive or inconclusive.

SMILES	DRD3 antagonist	ClpP mod	GLP1R ag	GLP-1R inv ag	HEK293 tox	D3 ag
C=CC(=O)Nc1cccc(CN2C(=O)N(c3cc(OC)cc(OC)c3)Cc3cnc(NCCCCN(CC)CC)nc32)c1	0	-6%	-1%	7%	?	0
CCOC(=O)c1cccc(OCC(O)CNCCOc2ccccc2F)c1 (configuration not stated)	-55*	nt	-2%	?	3%	1
O=[N+]([O-])c1cccc(C(O)C23CN4CN(CN(C4)C2)C3)c1 (configuration not stated)	-3	-1%	-5%	-5%	-3%	-21
O=C1C(SCCO)=C(SCCO)C(=O)c2ccccc21	-136*	2%	-13%	-85%	120%	-67
CC1C(=O)N(Cc2cn(CCC3OCCCO3)nn2)CCS(=O)(=O)N1Cc1ccc(-c2ccncc2)cc1 (configuration not stated)	-17	0%	11%	45%	0%	-9
COc1cc(Cl)cc(/C=N\NC(=O)c2ccc3c(c2)OCO3)c1O	-10	-6%	-3%	?	6%	3
COC(=O)/C=C/C(=O)Nc1cccc(C(F)(F)F)c1	-14	-1%	8%	7.9µM*	?	1
O=C(NCc1cccc(Cl)c1)c1ccc(-c2ccc(F)c(F)c2)c2ccoc12	16	16µM*	4%	?	-3%	8
CC(=O)Nc1ccc(N=Cc2c(O)c(C(=O)Nc3ccccc3)cc3ccccc23)cc1	11	0%	2%	?	-19%	2
CSc1cnc2c(=O)n(C)c(=O)[nH]c2n1	19	16µM*	-1%	9%	140%	-2
CCOC(=O)[C@H]1[C@H]2COc3ccc(Cl)cc3[C@@H]2N2C(=O)c3cc(Cl)ccc3NC(=O)[C@@]12C	-1	-13%	3%	?	?	-22
COc1cc(OC)c2c(-c3ccccc3)cc(=O)oc2c1C(CCN1CCCC(C)C1)c1ccc(N(C)C)cc1 (configuration not stated)	?	1%	2%	?	-29%	-42
CS(=O)(=O)c1ccc(C(=O)OCc2nnc(-c3ccccc3)o2)cc1[N+](=O)[O-]	-60*	nt	-6%	?	?	-15
CCn1cnc2c1c(=O)n(CC(=O)Nc1ccc3c(c1)OC(F)(F)O3)c(=O)n2Cc1ccccc1	-50*	-1%	0%	?	-15%	3
CCC(C)NC(=O)c1ccc2nc(CCc3ccccc3)oc2c1 (configuration not stated)	nt	-2%	nt	1%	8%	-5
Cc1ncoc1C(=O)N1CCc2c([nH]c3ccccc23)C1c1ccccc1F (configuration not stated)	-21	nt	13%	-23%[7.66 µM]	1%[7.66 µM]	-4
Cc1noc(C)c1COC(=O)CCN1c2ccccc2Sc2ccccc21	?	-9%	16%	4.5µM*	16%	4
CCCCN(S(=O)(=O)c1ccccc1)S(=O)(=O)c1ccccc1	-7	nt	18%	10µM*	-5%	-2
CC(=O)n1c2ccccc2c2c1c1ccccc1n2C	-56*	?	1%	8%	-21%	13
CC1=NN(c2nc(-c3ccccc3)cs2)C(=O)C1	-21	1%	-7%	-33%	-16%	-3
Cc1n[nH]c(C)c1Sc1ccccc1N=Cc1cc(Cl)cc([N+](=O)[O-])c1O	-131*	-2%	-10%	2%	11%	-15
CCC(=O)N1CCc2cc(S(=O)(=O)NCCC(=O)Nc3ccc(C)cc3)ccc21	nt	-2%	nt	11%	-2%	1
CCOCCCN(Cc1ccco1)S(=O)(=O)c1cc2c(cc1Cl)NC(=O)CO2	nt	-5%	nt	12%	14%	-10
COc1ccccc1N1CCN(C(=O)CSc2ncccc2-c2nc3ccccc3[nH]2)CC1	-9	?	-1%	?	-7%	-13
CC1CN(C(=S)Nc2ccc(SC(F)F)cc2)CC(C)O1 (configuration not stated)	-5	nt	7%	-21%	5%	-3
SMILES	DRD3 antagonist	ClpP mod	GLP1R ag	GLP-1R inv ag	HEK293 tox	D3 ag
CCCCN(C=O)c1c(CC)nc2ccc(C(=O)NCc3ccccc3OC)cn12	-51*	-6%	2%	11%	1%	2
Cc1ccc(OCc2nnc(-c3ccccc3)o2)cc1	nt	0%	nt	5%	-3%	10
CCOC(=O)c1c(Nc2cccc(C(=O)OC)c2)nnc(-c2ccccc2)c1-c1ccccc1	nt	-1%	-6%	1%	1%	28
O=C(c1ccccc1)c1coc2c1C(=O)c1ccccc1C2=O	-13	nt	0%	25%	-3%	-7
C=CCn1c(Cc2ccccc2)nc2c(cnn2-c2ccccc2)c1=O	30	1%	30%	?	0%	39*
CN1C(=O)[C@H]2[C@@H](c3ccc(C(F)(F)F)cc3)N[C@]3(CCCN(Cc4ccco4)C3=O)[C@H]2C1=O	25	0%	-1%	2%	-8%	3
COCCN1C(=O)CSCC1(C)C(=O)NCc1ccccc1 (configuration not stated)	21	2%	nt	4%	-5%	0
O=C(CCN1CCCCCC1)Nc1ccc(F)cc1	-84*	-1%	-2%	-31%	-3%	-37
CCCc1cc(=O)[nH]c(Nc2ccccc2O)n1	nt	-1%	nt	-13%	3%	7
N#CC1(C#N)C(c2ccccc2)OC23CCCCC2C1(C#N)C(=N)O3 (configuration not stated)	6	14µM*	-5%	12%	15%[1.53 µM]	5
NC(Cc1ccc(C(F)(F)F)cc1)c1csc(NC(=O)Nc2ccccc2Oc2ccccc2)n1 (configuration not stated)	22	0%	-20%	?	11µM*	11
c1ccc(NC2=NCCN2CCC2CCCCC2)cc1	-63*	-2%	-3%	-23%	-3%	-91
CSc1ccccc1OCc1cc(C(=O)N2CCCC(C)C2)no1 (configuration not stated)	-2	4%	-4%	?	-3%	-5
N#Cc1nc(-c2ccc(Cl)cc2)oc1NCc1ccco1	-27	11µM*	4%	7%	7%	1
Cc1nnc(N2CCC(C(=O)NCc3ccc(F)cc3)CC2)c2nn(-c3ccc(Cl)cc3)c(C)c12	nt	4%	nt	22%	7%	-6
Cc1c(C)n(CC(O)CNc2ccccc2)c2ccccc12 (configuration not stated)	7	-19%	11%	10µM*	7%	3
COc1ccc2oc(C(=O)OC(C)C(=O)N3CCC(C)CC3)c(C)c2c1 (configuration not stated)	0	25µM*	2%	?	-4%	2
CN(C)c1oc(-c2ccc(COc3ccccc3)o2)nc1C#N	nt	32µM*	nt	-6%	0%	-5
Cc1c(NC(=O)CSc2nnc(-c3cccc(Cl)c3)o2)c(=O)n(-c2ccccc2)n1C	-72*	-5%	-3%	5%	4%	-6
CCC(=O)Nc1cccc(-c2cnc3ccccc3n2)c1	17	2%	6%	0%	0%	-4
